Yp Topo-I inh – Y. pestis Topo-I inhibition via cleavage products; Y. pestis Topo-I cleavage product accumulation, plate reader; activity, % at 10 µM; actives 0.064% (n = 360,000); AID 504884; in the data active = activity above about 50%, passing the limit was not always enough
PrP UTR inh – suppresses PrP 5' UTR mRNA reporter expression | cell-based PrP 5' UTR mRNA reporter, plate reader | inhibition, % (concentration not given with the values) | actives 0.35% (n = 340,000) | AID 488862; in the data active = inhibition above about 52%; note: 0 = median of the neutral control wells
GDH-TPI inh – counter-screen for M. tuberculosis FBA inhibitors: GDH-TPI coupled enzymes; inhibition, % at 4.8 µM; actives 1.2% (n = 360,000); GDH-TPI coupled enzyme counterscreen, NADH absorbance; in the data active = inhibition above about 30%;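 note: 0% = DMSO wells and 100% = wells lacking the enzyme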
Mtb hypoxia rep – inhibitors of hypoxia-regulated fluorescent reporter in Mycobacterium tuberculosis | M. tuberculosis hypoxia-regulated fluorescent reporter, fluorescence | fluorescence inhibition, % (test concentration not listed) | actives 0.1% (n = 300,000) | AID 1159583; in the data active = fluorescence inhibition mostly above about 23%, no sharp cut-off; inactive = mostly below about 17%
PrPC surface inh – cell surface PrPC inhibition, primary TR-FRET screen | inhibition, % at 13.8 µM | P04156 | actives 0.43% (n = 370,000) | TR-FRET read-out; in the data active = inhibition above about 24%; note: 0% = median of the test wells and 100% = reference compound wells
FBA Mtb inh – inhibitors of M. tuberculosis fructose-bisphosphate aldolase. actives 2.3% (n = 360,000). inhibition, % at 1 µM. P9WQA3. purified M. tuberculosis FBA, fluorescence read-out; in the data active = inhibition above about 27%;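 note: 0% = vehicle and 100% = reference inhibitor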
Target sequence (P9WQA3 whole entry, looked up): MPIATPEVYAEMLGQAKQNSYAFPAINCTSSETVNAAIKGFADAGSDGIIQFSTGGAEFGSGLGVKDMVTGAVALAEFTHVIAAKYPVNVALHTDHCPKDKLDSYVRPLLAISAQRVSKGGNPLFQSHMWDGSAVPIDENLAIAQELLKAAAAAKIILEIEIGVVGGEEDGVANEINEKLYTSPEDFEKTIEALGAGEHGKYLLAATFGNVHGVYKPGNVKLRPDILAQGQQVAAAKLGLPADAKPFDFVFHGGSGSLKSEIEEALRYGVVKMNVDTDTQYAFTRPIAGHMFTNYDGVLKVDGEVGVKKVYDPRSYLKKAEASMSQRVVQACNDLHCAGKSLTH
The depositor's hits bear a star; / = no result shown; + = active, no number. In the library only some 3.8% were active in any assay of this set; here they are far more common.

SMILES	Yp Topo-I inh	PrP UTR inh	GDH-TPI inh	Mtb hypoxia rep	PrPC surface inh	FBA Mtb inh
COc1ccccc1/C=C/C=NNC(=O)c1cccs1	/	/	/	7	/	/
CC(C)Cn1c(-c2ccc(C#N)cc2)nc2c1c(=O)[nH]c(=O)n2CC(C)C	7	-6	10	11	4	+
CCN(C(=O)c1cc2c(s1)-c1ccccc1OC2)c1cc(OC)ccc1OC	36	-21	21	/	0	2
CC(C)CC(NC(=O)c1nc[nH]c1C(=O)NC(CCCCNC(=O)OC(C)(C)C)C(=O)OC(C)(C)C)C(=O)OC(C)(C)C (stereo not drawn)	/	/	/	-12	/	/
CSc1ccc(/C=C2\CCn3c2nc2cc(C(=O)O)ccc2c3=O)cc1	-5	-26	63*	17	-15	7
CC(=NNC(=O)COc1ccc([N+](=O)[O-])cc1)C(C)(C)C	/	/	/	3	/	/
CCOP(=O)(OCC)c1nc(-c2ccc(OC)cc2)oc1N1CCOCC1	0	-5	11	14	0	174*
CCCN1CCN(C(=O)C2CCN(c3nnc(C)c4c(C)n(-c5ccc(C)cc5)nc34)CC2)CC1	28	-20	13	-4	13	4
CCN1CCCC1CNC(=O)c1ccc2c(c1)NC(=O)/C(=C\c1ccc(OC)c(OC)c1)S2 (stereo not drawn)	-13	-37	31*	-3	-20	-1
COc1ccc(/C=N/NC(=O)c2c(C)nc3ccccn23)cc1[N+](=O)[O-]	-11	-10	38*	/	-1	1
NC(N)=NN=Cc1ccc2cccc(OCc3ccccc3)c2n1	/	/	/	23	/	/
COCCCNC(=O)/C(=C\c1cccn1C)NC(=O)c1cccs1	-2	-9	34*	/	-7	3
CN(C)S(=O)(=O)c1ccc(N2CCCC2)c(C(=O)Nc2nc3c(ccc4ccccc43)s2)c1	21	-8	16	-7	-3	10
Cc1ccc(C(=O)N/C(=C/c2ccc(-c3cccc([N+](=O)[O-])c3)o2)C(=O)NC(C)(C)C)cc1	-4	-2	22	/	2	5
CCCC(=O)NC(c1ccc(OCC)cc1)c1ccc(OC)c(OC)c1 (stereo not drawn)	-7	/	10	3	8	156*
CC(C)(C)/C(O)=C/c1nc2ccccc2oc1=O	5	-4	5	/	8	8
O=c1oc2ccccc2cc1-c1nc2c(s1)CCCC2	5	10	13	-4	-6	139*
O=C(NN=Cc1ccccn1)c1ccc2nc[nH]c2c1	/	/	/	3	/	/
C#CCOCCOCCOCCNc1nc(N2CCN(C(=O)C(CCCCN)n3cc(C(N)CO)nn3)CC2)nc(N2CCN(C(=O)C(C(C)CC)n3cc(C(N)CO)nn3)CC2)n1 (stereo not drawn)	/	/	/	4	/	/
O=C(Nc1ccccc1)Nc1ccncc1	-4	-4	-2	1	-5	5
CCN(CC)C(=O)c1sc(NC(=O)c2ccc3c(c2)OCO3)c(C#N)c1C	3	5	12	-3	-10	0
c1cnn2c(-c3ccc4c(c3)CCO4)cnc2c1	2	/	4	/	-14	2
CCc1ccc[n+](-c2[nH]c(=O)sc2/C=N/N=C(\[O-])c2cccnc2)c1	-6	0	39*	/	-8	-5
C1CCN(c2nc3nonc3nc2NCC2CCOCC2)CC1	0	-18	52*	3	/	4
COc1cc(C=NNC(=O)CCc2c(C)n[nH]c2C)ccc1O	/	/	/	15	/	/
SMILES	Yp Topo-I inh	PrP UTR inh	GDH-TPI inh	Mtb hypoxia rep	PrPC surface inh	FBA Mtb inh
CCOC(=O)Cc1c(C)c2c(O)cc(O)cc2oc1=O	-5	1	19	-7	15	121*
COc1ccc(-c2c(C)c3ccc(O)cc3oc2=O)cc1	2	-21	23	/	-2	+
Cc1nc(N)sc1C(=O)N/N=C/c1c[nH]c2ccccc12	0	-17	56*	/	-13	-2
Cc1oc2c(CN3CCCCC3C)c(O)ccc2c(=O)c1-c1ccccc1 (stereo not drawn)	2	5	11	-6	5	174*
N#Cc1ccc(C23CC4(C2)C(CN(Cc2ccc(C(F)(F)F)cc2)C4c2ccccc2)C3c2ccccc2)cc1 (stereo not drawn)	/	/	/	2	/	/
CCS(=O)(=O)N1Cc2ccccc2CC1C(=O)OCC(=O)Nc1ccc(C)cc1 (stereo not drawn)	8	-26	117*	/	5	1
CCN1CCN(c2cc(C)c3cc(NC(=O)CCC(=O)Nc4ccc(OC)cc4OC)ccc3n2)CC1	6	-6	14	4	-3	23
O=c1oc2ccccc2nc1/C=C(\O)c1ccccc1	3	/	17	46*	-7	-1
CCn1c(-c2ccccc2)c(C(=O)O)c2ccccc21	2	-9	-1	/	-4	28*
NC(=O)C1CC2(CC(c3cccc(NC(=O)COc4ccc(Cl)cc4)c3)=NO2)CN1C(=O)C1CCC(=O)N1 (stereo not drawn)	/	/	/	1	/	/
Cn1c(=O)c2cc(NC(=O)OCCF)ccc2n1Cc1cccc(C(F)(F)F)c1	10	/	5	/	9	183*
O=C(Nc1ccc(S(=O)(=O)N2CCOCC2)cc1)c1ccc([N+](=O)[O-])o1	-3	-26	32*	/	11	-1
CC12CCC(C(=O)N(CSC(=S)N/N=C\c3ccccc3)C1=O)C2(C)C (stereo not drawn)	7	-18	42*	/	-2	5
CC(C)(C)OC(=O)CC1CC=CCC(CC(=O)N(CCO)Cc2ccccc2)C(=O)NCCOC1=O (stereo not drawn)	/	/	/	5	/	/
COc1ccc(C=NN=C2CC(C)(C)Cc3n[nH]c(=O)cc32)cc1	/	/	/	5	/	/
Clc1cc(Cl)cc(CSc2nnc(-c3sccc3-n3cccc3)o2)c1	9	-16	8	/	3	3
C/C(=N\Nc1ncc(Cl)cc1Cl)c1ccccn1	2	78*	9	/	/	7
O=C(N/N=C/c1cc2c(cc1Br)OCO2)c1ccccn1	0	/	31*	/	-3	4
COC(=O)C1=C(C)N(CC2CC2)C(=NCc2cccc(Cl)c2)NC1c1ccccc1 (stereo not drawn)	/	/	/	-4	/	/
Cn1c(COc2ccc(Cl)cc2)nnc1SCC(=O)NC1CC1	-2	-17	11	34*	-2	-2
CCn1c2ccccc2c2nc3ccccc3nc21	-4	3	19	/	/	2
NNC(=O)/C(=C/c1cccs1)NC(=O)c1ccccc1Cl	15	-20	43*	-2	4	-3
O=C(CN1CCCC1)N1CCCc2c1c(=O)oc1ccc(OCc3ccccc3)cc21	-4	-7	34*	-1	-13	21
CC(=NNc1ncc(C(F)(F)F)cc1Cl)c1ccncc1	/	/	/	0	/	/

Screening data (PubChem)
